Experimental findings from ChEMBL document CHEMBL3988442, “University of Dundee, Small-Polar-MMV Screening Library” (2021) are described below.

SMILES strings stand for the structures. For some of these results: Entries with a potency or affinity are not part of this list.

What all share (design): scale not given: direction of the effect not stated beside the values
Assay [1] addresses Protein translocase subunit SecA (Escherichia coli (strain K12)) (UniProt P10408). Nature of the assay: Assay to Identify E. coli SecA ATPase Inhibitors. The conditions noted are these: 30 µM. Type of assay: functional.
The target of assay [2] is T1, Ubiquitin-activating enzyme e1, putative (Leishmania donovani (strain BPK282A1)) (UniProt E9BSI1).
T1 sequence (whole entry): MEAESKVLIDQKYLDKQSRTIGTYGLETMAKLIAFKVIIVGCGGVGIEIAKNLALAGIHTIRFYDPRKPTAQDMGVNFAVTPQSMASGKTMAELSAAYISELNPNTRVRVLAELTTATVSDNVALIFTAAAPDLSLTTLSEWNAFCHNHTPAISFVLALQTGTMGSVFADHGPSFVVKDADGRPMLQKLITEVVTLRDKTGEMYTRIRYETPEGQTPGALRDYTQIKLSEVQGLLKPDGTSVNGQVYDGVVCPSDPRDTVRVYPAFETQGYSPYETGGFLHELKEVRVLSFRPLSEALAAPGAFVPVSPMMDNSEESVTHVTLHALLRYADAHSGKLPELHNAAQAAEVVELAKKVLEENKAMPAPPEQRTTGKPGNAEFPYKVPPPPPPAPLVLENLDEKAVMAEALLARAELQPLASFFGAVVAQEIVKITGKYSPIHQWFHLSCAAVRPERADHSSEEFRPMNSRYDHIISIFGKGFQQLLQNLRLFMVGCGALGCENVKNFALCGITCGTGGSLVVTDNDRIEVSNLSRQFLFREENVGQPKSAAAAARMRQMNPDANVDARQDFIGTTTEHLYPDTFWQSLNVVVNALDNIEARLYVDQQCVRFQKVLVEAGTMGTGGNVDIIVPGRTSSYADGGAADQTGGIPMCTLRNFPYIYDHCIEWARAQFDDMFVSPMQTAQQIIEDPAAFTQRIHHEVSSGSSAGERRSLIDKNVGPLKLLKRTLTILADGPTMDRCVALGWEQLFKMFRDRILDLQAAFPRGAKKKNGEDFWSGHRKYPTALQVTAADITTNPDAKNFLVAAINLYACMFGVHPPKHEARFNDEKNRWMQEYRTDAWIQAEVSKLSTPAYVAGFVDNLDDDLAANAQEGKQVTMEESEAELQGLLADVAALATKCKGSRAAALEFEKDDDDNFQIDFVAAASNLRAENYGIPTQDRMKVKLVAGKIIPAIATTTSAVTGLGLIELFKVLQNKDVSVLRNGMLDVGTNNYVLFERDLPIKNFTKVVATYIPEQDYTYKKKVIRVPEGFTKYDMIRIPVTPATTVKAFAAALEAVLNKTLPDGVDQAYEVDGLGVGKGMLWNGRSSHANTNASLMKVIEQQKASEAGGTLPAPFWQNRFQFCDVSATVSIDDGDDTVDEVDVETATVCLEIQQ
Briefly: Leishmania donovani Ubiquitin Activating Enzyme (LdE1). In kind it is functional. The conditions noted are these: 30 µM.

Assay [3] deals with AMP-activated protein kinase, AMPK (Homo sapiens) (UniProt P54646+O43741+P54619+Q9UGJ0+Q9Y478+Q13131+Q9UGI9). Nature of the assay: AMP-dependent Kinase enzyme assay. An in vitro enzyme assay that detects ADP turnover that is directly proportional to AMPK activity. This uses naive AMPK that is activated during the assay with MK-8722. Particulars: 30 µM. In kind it is functional.

The target of assay [4] is Sialic acid-binding Ig-like lectin 9 (Homo sapiens) (UniProt Q9Y336). Nature of the assay: Hs-Siglec9 ALPHAscreen SOP 20170721. The conditions noted are these: 10 µM. (In general: In Alpha technology, singlet oxygen from a donor bead excites a nearby acceptor bead.)
Assay [5] has as its system Trypanosoma cruzi. Briefly: Trypanosoma cruzi phosphomannomutase and mannose-1-phosphate guanylyltransferase assay. Type of assay: functional. Particulars: 10 µM.
Assay [6] concerns the target T2, Arginase-2, mitochondrial (Homo sapiens) (UniProt P78540).
T2 sequence (whole entry): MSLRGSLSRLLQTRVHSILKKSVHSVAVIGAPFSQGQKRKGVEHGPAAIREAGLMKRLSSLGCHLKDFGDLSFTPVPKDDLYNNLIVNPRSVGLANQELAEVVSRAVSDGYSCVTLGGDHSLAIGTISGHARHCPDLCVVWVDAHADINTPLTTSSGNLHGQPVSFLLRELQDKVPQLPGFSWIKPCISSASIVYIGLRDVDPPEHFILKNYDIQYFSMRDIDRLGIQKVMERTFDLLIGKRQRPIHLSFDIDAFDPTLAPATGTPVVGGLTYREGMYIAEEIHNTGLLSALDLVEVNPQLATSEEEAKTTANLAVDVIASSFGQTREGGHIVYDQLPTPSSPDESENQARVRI
Nature of the assay: in vitro enzyme assay to detect the production of urea directly proportional to the activity of Arginase II. Also: in the data most compounds retested in dose-response had high values. Particulars: 33.3 µM. In kind it is functional.

The target in assay [7] is T3, Proteasome subunit beta (Trypanosoma cruzi) (UniProt O96673).
T3 sequence (whole entry): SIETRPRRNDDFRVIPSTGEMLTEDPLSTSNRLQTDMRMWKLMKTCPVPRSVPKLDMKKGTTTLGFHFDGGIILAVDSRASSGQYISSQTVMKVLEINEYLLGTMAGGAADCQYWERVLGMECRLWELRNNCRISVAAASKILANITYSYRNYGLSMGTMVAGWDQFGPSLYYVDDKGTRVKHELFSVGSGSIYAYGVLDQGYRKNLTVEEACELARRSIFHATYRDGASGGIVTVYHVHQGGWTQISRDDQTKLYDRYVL
Briefly: Trypanosoma cruzi proteasome chymotrypsin-like activity (TcProtChymo) assay. Also: in the data most compounds retested in dose-response had high values. In kind it is functional. Particulars: 9.37 µM.

The species entered for assay [8] is Homo sapiens. Briefly: To identify inhibition of the IFN signalling (Jak-Stat) pathway via expression of an eGFP reporter gene under the control of an IFN-stimulated response element (ISRE) containing MxA promoter. In kind it is functional. The conditions noted are these: 30 µM.
Assay [9] has as its target T4, Tyrosyl-tRNA synthetase, putative (Trypanosoma cruzi (strain CL Brener)) (UniProt Q4DSP6).
T4 sequence (whole entry): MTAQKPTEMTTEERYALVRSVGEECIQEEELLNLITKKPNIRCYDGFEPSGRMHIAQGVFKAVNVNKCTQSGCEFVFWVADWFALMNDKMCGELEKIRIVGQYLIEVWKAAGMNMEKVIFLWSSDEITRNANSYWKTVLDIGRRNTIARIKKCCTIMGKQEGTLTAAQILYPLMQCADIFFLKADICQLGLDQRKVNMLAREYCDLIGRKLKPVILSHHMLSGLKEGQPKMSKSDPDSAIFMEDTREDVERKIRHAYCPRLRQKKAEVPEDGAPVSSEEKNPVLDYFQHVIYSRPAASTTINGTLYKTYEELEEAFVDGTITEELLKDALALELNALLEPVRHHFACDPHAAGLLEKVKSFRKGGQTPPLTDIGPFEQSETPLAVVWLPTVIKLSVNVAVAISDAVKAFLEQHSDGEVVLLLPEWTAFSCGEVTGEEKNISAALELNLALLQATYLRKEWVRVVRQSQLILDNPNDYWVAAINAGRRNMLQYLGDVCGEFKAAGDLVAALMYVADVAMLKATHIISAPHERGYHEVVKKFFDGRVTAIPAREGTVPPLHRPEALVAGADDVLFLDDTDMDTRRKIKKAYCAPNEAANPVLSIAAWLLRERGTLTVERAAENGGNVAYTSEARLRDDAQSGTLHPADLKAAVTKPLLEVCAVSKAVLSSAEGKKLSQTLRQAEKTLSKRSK
Nature of the assay: Trypanosoma cruzi tyrosyl tRNA synthetase (TcYRS) _High Tyrosine SOP. Also: in the data most compounds retested in dose-response had high values. Type of assay: functional. Particulars: 30 µM.

For assay [10], the target named is T4, Tyrosyl-tRNA synthetase, putative (Trypanosoma cruzi (strain CL Brener)). Briefly: Trypanosoma cruzi tyrosyl tRNA synthetase (TcYRS) SOP. In kind it is functional. The conditions noted are these: 30 µM.
Assay [11] addresses Chromo domain-containing protein 1 (Saccharomyces cerevisiae (strain ATCC 204508 / S288c) (Baker's yeast)) (UniProt P32657). Nature of the assay: ScCHD-1 Enzyme Inhibition Assay. Also: in the data most compounds retested in dose-response had high values. In kind it is functional. Particulars: 30 µM.

Sequence of Protein translocase subunit SecA (Escherichia coli (strain K12)) (P10408 whole entry): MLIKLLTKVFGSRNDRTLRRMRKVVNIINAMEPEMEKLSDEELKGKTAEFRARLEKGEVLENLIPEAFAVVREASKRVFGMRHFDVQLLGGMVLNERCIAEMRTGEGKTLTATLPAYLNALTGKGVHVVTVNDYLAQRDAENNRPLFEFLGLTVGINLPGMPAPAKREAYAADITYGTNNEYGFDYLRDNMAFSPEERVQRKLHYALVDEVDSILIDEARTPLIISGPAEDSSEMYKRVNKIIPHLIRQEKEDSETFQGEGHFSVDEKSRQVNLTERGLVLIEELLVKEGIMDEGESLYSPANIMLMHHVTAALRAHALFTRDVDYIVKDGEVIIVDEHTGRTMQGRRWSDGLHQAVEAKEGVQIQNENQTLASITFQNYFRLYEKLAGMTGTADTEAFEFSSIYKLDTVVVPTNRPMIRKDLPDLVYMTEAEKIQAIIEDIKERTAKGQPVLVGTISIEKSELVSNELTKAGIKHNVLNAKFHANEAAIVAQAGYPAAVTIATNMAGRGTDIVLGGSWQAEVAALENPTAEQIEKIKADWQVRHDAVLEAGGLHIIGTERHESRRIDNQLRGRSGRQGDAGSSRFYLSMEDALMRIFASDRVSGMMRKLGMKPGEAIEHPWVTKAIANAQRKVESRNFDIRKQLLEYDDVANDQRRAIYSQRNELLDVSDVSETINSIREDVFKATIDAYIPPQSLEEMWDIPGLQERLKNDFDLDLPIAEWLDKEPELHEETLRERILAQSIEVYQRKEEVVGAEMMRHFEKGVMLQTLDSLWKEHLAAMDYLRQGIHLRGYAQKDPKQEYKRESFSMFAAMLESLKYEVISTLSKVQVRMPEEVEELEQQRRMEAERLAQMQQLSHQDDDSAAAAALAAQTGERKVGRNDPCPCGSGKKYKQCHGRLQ
Sequence of Chromo domain-containing protein 1 (Saccharomyces cerevisiae (strain ATCC 204508 / S288c) (Baker's yeast)) (P32657 whole entry, the tested form may be a part): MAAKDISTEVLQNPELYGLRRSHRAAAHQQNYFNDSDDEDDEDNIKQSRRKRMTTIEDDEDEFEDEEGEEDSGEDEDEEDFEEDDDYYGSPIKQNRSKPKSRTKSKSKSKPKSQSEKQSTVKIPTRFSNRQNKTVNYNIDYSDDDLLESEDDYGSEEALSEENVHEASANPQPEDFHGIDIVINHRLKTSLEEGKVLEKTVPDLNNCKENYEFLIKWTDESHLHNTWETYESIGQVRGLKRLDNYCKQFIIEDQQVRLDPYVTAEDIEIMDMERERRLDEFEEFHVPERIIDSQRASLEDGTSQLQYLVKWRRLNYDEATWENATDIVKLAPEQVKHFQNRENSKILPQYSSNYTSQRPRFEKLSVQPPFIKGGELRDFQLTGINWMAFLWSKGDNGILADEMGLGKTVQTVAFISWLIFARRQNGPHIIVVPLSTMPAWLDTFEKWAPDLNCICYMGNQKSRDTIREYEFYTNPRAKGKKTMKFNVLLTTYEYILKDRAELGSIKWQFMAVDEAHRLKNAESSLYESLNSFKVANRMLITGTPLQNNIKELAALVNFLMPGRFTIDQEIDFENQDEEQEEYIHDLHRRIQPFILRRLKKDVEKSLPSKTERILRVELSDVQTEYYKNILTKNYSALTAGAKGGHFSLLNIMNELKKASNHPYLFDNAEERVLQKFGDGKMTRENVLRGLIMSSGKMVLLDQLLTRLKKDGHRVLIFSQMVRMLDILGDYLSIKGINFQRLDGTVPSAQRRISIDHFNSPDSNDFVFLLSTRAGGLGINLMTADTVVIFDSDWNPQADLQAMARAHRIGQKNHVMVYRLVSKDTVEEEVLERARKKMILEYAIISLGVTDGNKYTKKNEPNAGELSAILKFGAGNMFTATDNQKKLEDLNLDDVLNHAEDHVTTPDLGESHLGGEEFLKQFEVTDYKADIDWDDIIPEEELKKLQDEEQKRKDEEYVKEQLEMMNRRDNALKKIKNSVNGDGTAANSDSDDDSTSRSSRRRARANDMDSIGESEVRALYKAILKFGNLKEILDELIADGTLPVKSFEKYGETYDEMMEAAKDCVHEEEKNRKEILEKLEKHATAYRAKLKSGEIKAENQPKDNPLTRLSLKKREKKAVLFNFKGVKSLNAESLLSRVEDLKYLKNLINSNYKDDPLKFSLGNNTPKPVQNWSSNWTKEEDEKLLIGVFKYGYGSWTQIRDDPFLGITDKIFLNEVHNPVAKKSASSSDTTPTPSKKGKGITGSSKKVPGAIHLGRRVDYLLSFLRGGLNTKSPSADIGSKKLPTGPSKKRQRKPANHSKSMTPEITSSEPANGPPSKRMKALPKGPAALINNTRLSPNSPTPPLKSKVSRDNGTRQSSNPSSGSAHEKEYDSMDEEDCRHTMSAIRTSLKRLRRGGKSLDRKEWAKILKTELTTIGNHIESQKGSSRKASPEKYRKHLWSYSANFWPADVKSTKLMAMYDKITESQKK
Sequence of Sialic acid-binding Ig-like lectin 9 (Homo sapiens) (Q9Y336 whole entry): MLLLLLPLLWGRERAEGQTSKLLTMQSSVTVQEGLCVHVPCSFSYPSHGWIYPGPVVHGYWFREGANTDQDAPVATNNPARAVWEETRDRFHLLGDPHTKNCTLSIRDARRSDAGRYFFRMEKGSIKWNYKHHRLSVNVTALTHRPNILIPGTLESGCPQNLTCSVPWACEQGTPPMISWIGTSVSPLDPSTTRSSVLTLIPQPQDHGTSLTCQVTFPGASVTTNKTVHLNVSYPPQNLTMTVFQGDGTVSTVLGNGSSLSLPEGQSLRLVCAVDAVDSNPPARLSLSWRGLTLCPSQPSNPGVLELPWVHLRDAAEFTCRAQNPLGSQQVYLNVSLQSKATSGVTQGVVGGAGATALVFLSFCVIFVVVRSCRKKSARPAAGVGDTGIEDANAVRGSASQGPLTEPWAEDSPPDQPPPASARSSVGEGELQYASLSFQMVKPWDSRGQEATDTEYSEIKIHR

With `O=C(CC1CC1)NCc1cn2c(n1)CN(C(=O)c1cccnc1)CC2`, the Percent Effect in assay [1] was -2.41%; in assay [2], 8%; in assay [3], 8.62%; in assay [4] it was 2.88%; in [5], -7.28%; in assay [6], 1.17%. Also, the Percent Effect in [7] worked out at 2.73%; in [8], 9.61%; in [9], 0%; in assay [10], 8.97%; in assay [11], 3.52%.

In the case of `Cn1c(Cn2cccn2)nnc1C1CCCN(c2ccncc2)C1` (stereo unspecified), the Percent Effect is -2.64% in assay [1]; 2.7% in assay [2]; -4% in assay [3]; 11.4% in [4]; 3.86% in [5]; -1.43% in [6]. For the same compound, the Percent Effect in [7] is 17.6%; in [8], 11.9%; in assay [9], 6.88%; in [10], 19.5%; in assay [11], -1.63%.

As for `Clc1ccccc1C1(c2ccnc(CC3CC3)n2)CCNCC1`, the Percent Effect is -2.96% in assay [1]; -7.79% in [2]; -1.73% in [3]; 13.8% in assay [4]; 6.59% in assay [5]; -80% in assay [6]. Further, the Percent Effect in assay [7] is 13.1%; in assay [8], -7.99%; in assay [9] it was 8.6%; in assay [10] it was 16.1%; in assay [11], -0.745%.

On to `CC(NC(=O)NCCCn1cccn1)c1cccnc1` (stereo unspecified), for which the Percent Effect was -4.3% in assay [1]; -2.67% in assay [2]; -0.757% in [3]; -5.85% in assay [4]; -4.77% in assay [5]; -3.12% in assay [6]. Also, the Percent Effect in assay [7] is 7.85%; in assay [8] it was 1.99%; in assay [9] it was -1.64%; in [10] it was -6.17%; in [11], 6.57%.

Take `CCn1c(C)nnc1CN(C)C1CCN(Cc2cnc(C)cn2)C1` (stereo unspecified): the Percent Effect in assay [1] was -3.27%; in assay [2], 10.8%; in assay [3] it was -13.9%; in assay [4], 0.873%; in [5], -0.88%; in assay [6], -2.73%. Besides, the Percent Effect in [7] was 7.81%; in assay [8], 16.2%; in [9], 8.6%; in assay [10] it was 18.5%; in [11], -7%.

With `Cc1ccc(S(=O)(=O)N2CSCC2C(=O)N(C)C2CC2)cc1Cl` (stereo unspecified), the Percent Effect in [1] is -5.45%; in assay [2], 5.41%; in assay [3] it was -2.19%; in assay [4], 10.8%; in assay [5], 6.16%; in assay [6], 1.74%. Also, the Percent Effect in [7] was 7.47%; in assay [8] it was 5.7%; in assay [9], 0%; in [10] it was 3.7%; in [11], -5.33%.

For `c1ccc(-c2cnc(CN3CCn4c(nnc4C4CC4)C3)o2)cc1`, the Percent Effect in [1] was 3.62%; in assay [2], 13.2%; in [3], -0.492%; in assay [4], 0.484%; in assay [5], -0.564%; in assay [6], 6.9%. The Percent Effect in [7] is 10%; in assay [8], 18.2%; in assay [9], 6.37%; in assay [10], 17.1%; in assay [11] it was -9.44%.

On to `CCn1nc(C)c2nc(C(C)C)nc(NCCCO)c21`, for which the Percent Effect in assay [1] was -2.47%; in assay [2] it was 12%; in [3], 4.47%; in [4] it was 13.2%; in [5], 1.97%; in assay [6] it was 0.176%. Besides, the Percent Effect in assay [7] was 12.6%; in assay [8], 33.7%; in assay [9], 4.23%; in assay [10] it was 12.8%; in assay [11], -6.99%.

As to `CCOc1cc(C)nc(N2CCN(C(=O)CC)CC2)n1`, the Percent Effect was -4.4% in assay [1]; 5.41% in assay [2]; 144% in assay [3]; 10.3% in assay [4]; 0.836% in [5]; 0.924% in [6]. The Percent Effect is -14.4% in [7]; 17.8% in assay [8]; 6.93% in assay [9]; 6.1% in assay [10]; 7.75% in assay [11].

Consider `CC(C)(C)c1nnc(CN2CCCC(c3cc(C(N)=O)[nH]n3)C2)o1` (stereo unspecified), for which the Percent Effect was -6.11% in assay [1]; 10.8% in assay [2]; -2.58% in [3]; -2.88% in assay [4]; -7.08% in assay [5]; -10% in assay [6]. Also, the Percent Effect in assay [7] is 3.78%; in assay [8], 9%; in assay [9], -2.46%; in assay [10] it was -1.24%; in assay [11] it was -5.5%.

`COCCNc1nc(C2CCCC2)nc2c1CCNCC2`: the Percent Effect in [1] was -0.492%; in assay [2] it was -2.7%; in [3], -0.634%; in assay [4], -1.74%; in [5] it was 4.83%; in [6], 1.91%. In addition, the Percent Effect was -38.6% in assay [7]; -3.26% in assay [8]; 10.1% in [9]; 19.5% in assay [10]; -2.52% in assay [11].
